Compound activity from PubChem BioAssay.
NS1 function inh: inhibitors of influenza NS1 protein function; Potency, µM (series often up to 46.1 µM); hit rate 0.4% among 270,000; AID 2326; calls by dose curve; further: actives are rising curves; nearly all actives have a fitted effect of over 50% in size
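Recovery from NS1-induced slow growth read by OD600 in budding yeast switched to galactose assay medium (pH 6.0, -URA) at 1:100 dilution. Compound 23 nl per well; the matching strain lacking NS1 serves as control.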
Tb PYK inh: inhibitors of Trypanosoma brucei pyruvate kinase. Q57TT1. TbPYK enzyme, Kinase-Glo Plus ATP luminescence, 45 min. Potency, µM (top dose mostly 76.8 µM), usual class: inhibitors. hit rate 0.12% among 410,000; further: nearly all actives have a fitted effect of over 50% in size
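Luminescent Kinase-Glo Plus end-point after 45 min room-temperature reaction of T. brucei pyruvate kinase started with 130 uM ADP (final). Buffer TEA 50 mM pH 7.2 with KCl, MgCl2, BSA, Tween-20; titration-based qHTS with fitted concentration-effect curves.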
LmPK inhibitor: blocks Leishmania mexicana pyruvate kinase activity; Q27686; purified LmPK, Kinase-Glo ATP luminescence, 1 h; Potency, µM (doses to about 57.5 µM), most hits filed as inhibitors; hit rate 0.37% among 290,000; AID 1721
Target sequence (Q27686 whole entry, looked up): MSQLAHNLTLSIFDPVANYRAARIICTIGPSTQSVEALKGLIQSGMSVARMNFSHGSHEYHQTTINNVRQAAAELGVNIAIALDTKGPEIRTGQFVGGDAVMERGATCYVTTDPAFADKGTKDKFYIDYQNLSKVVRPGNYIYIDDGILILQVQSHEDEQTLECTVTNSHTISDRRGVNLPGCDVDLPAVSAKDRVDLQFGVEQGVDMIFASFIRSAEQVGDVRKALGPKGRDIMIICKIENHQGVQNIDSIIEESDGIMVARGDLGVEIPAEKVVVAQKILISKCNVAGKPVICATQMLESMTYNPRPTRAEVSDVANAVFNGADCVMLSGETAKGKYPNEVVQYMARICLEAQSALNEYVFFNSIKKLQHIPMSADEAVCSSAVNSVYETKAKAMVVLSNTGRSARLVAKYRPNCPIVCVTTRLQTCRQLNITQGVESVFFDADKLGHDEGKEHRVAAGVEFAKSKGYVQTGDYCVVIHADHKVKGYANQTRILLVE
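qHTS format; LmPK 0.1 nM; substrates PEP 0.5 mM and ADP 0.1 mM. One-hour room-temperature incubation, then coupled luciferase luminescence; 0.5 nM enzyme wells mark activation.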
RE007 growth inh: less growth of the S. pombe RE007 Vpr strain; hit rate 0.21% among 360,000; S. pombe RE007 Vpr strain, BacTiter-Glo ATP luminescence, 24 h; Potency, µM (highest dose often 92.2 µM), hits mostly inhibitors; active means well fitted falling curve with a large enough effect; inconclusive means small, poorly fitted or top-dose-only effect; inactive means no such curve, though single readings can be large or run the other way; further: nearly all actives have a fitted effect of over 50% in size
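Fission yeast strain RE007, carrying one chromosomally integrated HIV-1 vpr copy, was seeded at OD 0.01 in PMG+AL medium with 23 nL pinned compound. After 24 h at 30 °C and 99% humidity, viability was read by BacTiter-Glo luminescence.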
Hits are given with their value; 0 = inactive; ? = inconclusive; - = not tested or not shown; [ ] = remark or other dose. Only some compounds are listed: those with a hit (about 0.77% of all), similar ones and a draw of the others. Unless noted, the call rests on the fitted dose curve; in most records, active means well fitted curve in the direction sought with a large enough effect; inconclusive means small, poorly fitted or top-dose-only effect, or another doubt; inactive means no such curve, though single readings can be large; an effect the other way counts as inactive or inconclusive.

SMILES | NS1 function inh | Tb PYK inh | LmPK inhibitor | RE007 growth inh
Cc1ccc(NC(=O)c2ccc(S(=O)(=O)N3CCCCC3)cc2)nc1 | - | 0 | - | 0
COc1ccc(C(=O)O/N=C(\C)c2nccs2)cc1 | 0 | ? | 7.9µM | 0
COc1ccccc1OCC(=O)Nc1ccccn1 | 0 | ? | 13µM | ?
COC(=O)C1CCN(C2CC(=O)N(c3cc(C)cc(C)c3)C2=O)CC1 (stereo not drawn) | - | 0 | 0 | 35.5µM
COc1ccccc1-c1nn2c(-c3ccccc3Cl)nnc2s1 | 13µM | - | 0 | -
CCCCn1c(-c2sccc2C)n[nH]c1=S | 0 | ? | 31.6µM | 0
Cc1ccccc1-n1c(-c2cccnc2)n[nH]c1=S | 0 | ? | 11µM | 0
COc1cccc(N2CCN(C3CC(=O)N(c4ccc(F)c(Cl)c4)C3=O)CC2)c1 (stereo not drawn) | 0 | 0 | 0 | 28.2µM
CC(=O)Nc1ccc(C23CC4CC(CC(C4)C2)C3)cc1 | 0 | 0 | 0 | 0
Cc1ccc(C(=O)ONc2ccc(N=O)cc2)cc1 | 0 | ? | 10µM | 5.6µM
O=C(Nc1ccc(Br)cc1)C1CCN(c2ncccn2)CC1 | - | 0 | - | -
c1ccc(-c2cn3nc(-c4ccccc4)sc3n2)cc1 | - | 0 | - | 0
O=C(O)CCn1cc(C=C2C(=O)NC(=S)NC2=O)c(-c2cccc(Cl)c2)n1 | 0 | 11.2µM | 0 | 0
CN(C)CCCNC(CC(=O)Nc1ccc(Cl)cc1)C(=O)O (stereo not drawn) | 0 | - | - | -
Cc1ccc2nc(-c3ccc(O)c(O)c3)cn2c1 | 0 | 0 | ? | 0
CCN(CC)S(=O)(=O)c1ccc2c(c1)N(CC(=O)N1CCN(c3ccc(OC)cc3)CC1)C(=O)CO2 | - | 0 | - | -
O=C(O)c1ccc(N/N=C/c2c[nH]c3ccccc23)cc1 | 0 | 0 | 0 | 0
CC(C)(C)NC(=O)NC(=O)CN1CCN(c2ccc(O)cc2)CC1 | - | ? | 12.6µM | 0
Cc1ccc(/C=C2/NC(=O)N(Cc3ccccc3)C2=O)s1 | 4µM | ? | 0 | 0
COc1ccccc1/C=C(\C#N)c1nc(-c2cc3ccccc3oc2=O)cs1 | - | 0 | - | -
CC(C)CCn1c(=O)c2cccnc2n(CC(=O)Nc2ccccc2)c1=O | - | 0 | - | -
Cc1nc2nc(-c3cccs3)cn2nc1C | 0 | 0 | 28.2µM | ?
COc1ccc2cc(CN(Cc3ccco3)Cc3nnnn3C3CCCCC3)c(=O)[nH]c2c1 | 0 | 0 | 0 | 0
COC(=O)C1=C(c2ccccc2)c2ccccc2S(=O)(=O)N1CC(=O)Nc1ccc(F)c(F)c1 | - | 0 | - | -
COc1cccc(C(=O)CCN[C@@H](C)[C@H](O)c2ccccc2)c1 | - | 0 | - | -
SMILES | NS1 function inh | Tb PYK inh | LmPK inhibitor | RE007 growth inh
O=C(O)c1ccc(N/N=C/c2ccc3nccnc3c2)cc1 | 0 | ? | 15.8µM | ?
CCCn1c(-c2ccc(OC)cc2)nc2ccccc21 | 0 | 0 | 0 | 0
COCCn1c(C)cc(O)c(C(c2ccccc2Cl)N2CCN(c3ccccc3)CC2)c1=O (stereo not drawn) | - | 0 | - | -
CCOc1ccc(N2C(=O)CC(N3CCN(c4ccccc4OC)CC3)C2=O)cc1 (stereo not drawn) | 0 | 0 | 0 | 28.2µM
O=C(Nc1ncc([N+](=O)[O-])s1)c1cccc([N+](=O)[O-])c1 | 0 | 0 | 12.6µM | 0
CCc1sc(C(C2C(=O)CC(C)(C)CC2=O)C2C(=O)CC(C)(C)CC2=O)cc1[N+](=O)[O-] | 0 | 25.1µM | 0 | 0
Cc1cc2cc(CNC(=O)Cc3ccc([N+](=O)[O-])cc3)ccc2[nH]1 | - | 0 | 0 | 0
Cc1cccc(C)c1NC(=O)CSc1nnc(-c2ccco2)c(-c2ccco2)n1 | ? | ? | 0 | 0
CCN(CC)C1CC(=O)N(c2ccc(Br)cc2)C1=O (stereo not drawn) | 0 | 0 | 0 | 2µM
O=C(NN=Cc1ccc2c(c1)OCO2)c1ccccc1 | - | 0 | - | 0
COc1ccc(-c2n[nH]c(=S)n2CC(C)C)cc1 | 0 | ? | 28.2µM | 0
Nc1c(C(=O)N2CCOCC2)sc2nc(N3CCOCC3)c3c(c12)CCCC3 | 0 | 15.8µM | 0 | 0
N#Cc1nc(-c2ccc(COc3ccc(Cl)cc3)o2)oc1N1CCC(C(N)=O)CC1 | - | 0 | - | -
CCOc1ccc(/C=N/NC(=O)c2c(-c3ccccc3)noc2C)cc1 | 0 | 0 | 0 | 0
O=C(Nc1ccccc1)Nc1ccc(Oc2ncnc3cc(Cl)ccc23)nc1 | 0 | 0 | 0 | 0
c1ccc(-c2nc3cc4ccccc4cc3[nH]2)nc1 | 0 | 0 | 16µM | ?
COC(=O)c1sc(=S)sc1C(=O)OC | 0 | 0 | 0 | 32µM
CC#CCN1c2ccccc2[C@]23C[C@@H](C(=O)OC)N(S(=O)(=O)c4ccc(C)cc4)C2=NC(C(=O)OC)=C(C(=O)OC)[C@H]13 | - | - | 0[11.5 µM] | -
CC[n+]1c(C)sc2c3ccsc3ccc21 | - | 4µM | 0 | 0
c1ccc(Sc2ccccn2)cc1 | - | 0 | - | 0
COc1ccc(NC(=O)N2CCCc3ccccc32)cc1 | 0 | 0 | 0 | 0
S=c1[nH]cc(-c2ccccc2)n1-c1ccccc1 | 0 | ? | 3.2µM | 0
CC(C)(Oc1ccc(-c2cccc3ccccc23)cc1)C(=O)O | 0 | - | - | -
Cc1ccc2c(c1)N(C(=O)N1CCC(C(=O)NC3CCCCCC3)CC1)CC(C)O2 (stereo not drawn) | - | 0 | - | -
NCCc1ccc(S(=O)(=O)O)cc1[N+](=O)[O-] | 0 | - | - | -
SMILES | NS1 function inh | Tb PYK inh | LmPK inhibitor | RE007 growth inh
Cc1c(C(=O)OC(C)C)sc(NC(=O)C2c3ccccc3Oc3ccccc32)c1C(=O)OC(C)C | - | 0 | - | -
Nc1cccnc1Sc1ccc(Cl)cc1 | 0 | - | 0 | 0[3.69 µM]
S=c1[nH]nc(-c2ccc(Cl)cc2)n1/N=C/c1ccco1 | 0 | 3.98µM | 0 | 0
Cc1ccc(-c2n[nH]c(=S)n2/N=C/c2cccn2C)cc1 | 0 | 5.01µM | 7.94µM | 0
COc1cc(-c2n[nH]c(=S)n2-c2ccc(Br)cc2)cc(OC)c1OC | 0 | ? | ? | 0
CC(=O)Oc1ccc(OC(C)=O)c(SCCCCCCl)c1 | - | 0 | 11.2µM | 0
COc1ccc(NC(=O)N2CCc3ccccc32)cc1 | 0 | ? | 13µM | ?
O=C(Cn1sc2ccccc2c1=O)Nc1ccc(Br)cc1 | - | 7.9µM | - | 0
C[C@]12CC[C@H](O)CC1=CC[C@H]1[C@@H]2CC[C@@]2(C)C(N(CCO)CCO)CC[C@@H]12 (stereo partly drawn) | 0 | - | - | -
Cc1ccc(C)c(N2CCN(C(=O)Cn3cnc4onc(-c5ccc(F)cc5)c4c3=O)CC2)c1 | - | 0 | - | -
COc1cccc(OC)c1C(=O)NC(C)C12CC3CC(CC(C3)C1)C2 (stereo not drawn) | 0 | 0 | 0 | 10µM
COc1ccc(OC)c(-n2c(-c3ccccc3)n[nH]c2=S)c1 | 0 | 11µM | 2.2µM | 0
COC1=CC(=O)C=C(OC)C1=O | - | ? | - | 0[18.4 µM]
CC[C@H](c1ccccc1)c1noc(CCN(CC)CC)n1 | - | 0 | - | -
COc1ccc(-c2cc(-c3n[nH]c(=S)n3-c3ccccc3OC)[nH]n2)cc1 | 0 | 0 | 11µM | 0
